Reference: PubChem BioAssay (NCATS)
Where “and” joins values, the source holds several entries; their conditions need not be identical. Equal entries are not always repeated. Records with an inconclusive call do not appear. Calls of active or inactive are those of the source. Unless noted, calls come from the whole dose curve; as a rule, active = well fitted curve in the direction sought with a large enough effect; inconclusive = small, poorly fitted or top-dose-only effect, or another doubt; inactive = no such curve, though single readings can be large; an effect the other way counts as inactive or inconclusive.

Key:
[1] = Cell Viability - Jurkat (AID 426;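 active = dose-dependent loss of cell ATP signal giving a full or clear fitted curve, ranked by lower potency value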; note: potency is the fitted concentration of half-maximal effect); conditions: qHTS
In short: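 Jurkat (clone E6-1, human T-cell leukemia) cells, 5000/well in complete medium, were exposed to compound for 40 hr at 37 °C. Viability was read as intracellular ATP by CellTiter-Glo luminescence; AC50 came from Hill fits of concentration-response data.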

[2] = Cell Viability - NIH 3T3 (AID 541); conditions: NIH 3T3 cell viability, qHTS; activity change, negative = cytotoxicity: at 92.2 µM (top of the series); note: nearly all actives have a fitted effect of over 25% in size; note: potency is the fitted concentration of half-maximal effect;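 for activity change, negative = cytotoxicity: plate controls were DMSO alone for no effect and tamoxifen positive control for full effect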
In short: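 NIH 3T3 mouse embryo fibroblasts (1000 cells/well) were plated in complete medium and treated with compound for 40 hr at 37 °C. Viability was read as intracellular ATP by CellTiter-Glo luminescence; AC50 values came from Hill-equation fits of concentration-response data.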

[3] = Cell Viability - Mesenchymal (AID 546); conditions: mesenchymal cells viability, qHTS; series mostly up to 91.7 µM;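 note: cells exposed to compound for 40 hours before reading; 0% = DMSO only and -100% = 100 µM tamoxifen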
In short: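 Normal human renal glomerulus-derived kidney mesenchymal cells, 1000 per well in complete medium, were treated with compounds for 40 hr at 37 °C. Viability was read as intracellular ATP by CellTiter-Glo luminescence; AC50 values came from Hill-equation fits of qHTS concentration-response data.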

[4] = Cellular Toxicity (caspase-3) MRC-5 (AID 659); conditions: MRC-5 cells, luminescence, normalized: DMSO 0%, 10 µM staurosporine 100%; series mostly up to 91.7 µM
In short: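 Luminescence from caspase-cleaved aminoluciferin substrate (Caspase-Glo 3/7, 1 hr RT) reports caspase 3/7 activity in MRC-5 lung fibroblasts after 16 hr compound exposure. Normalized to DMSO basal and 10 uM staurosporine as 100%; AC50 from Hill fits.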

[5] = MultiTox-Fluor Cytotoxicity Assay - LYMP1-001 - Dead Cells (AID 946); conditions: LYMP1-001 lymphoblastoid cells, dead-cell protease fluorescence; series mostly up to 92.2 µM;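 note: 0% = DMSO and 100% = tetraoctylammonium bromide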
In short: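 AC50 from Hill fit of concentration-response; data normalized to DMSO (basal) and 15 uM tetraoctylammonium bromide (100%). LYMP1-001 lymphoblastoid cells, 2500/well, 16 hr compound at 37 C; dead-cell protease fluorescence, Ex/Em 485/520.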

[6] = MultiTox-Fluor Cytotoxicity Assay - LYMP1-002 - Live Cells (AID 955); conditions: LYMP1-002 lymphoblastoid live-cell protease fluorescence viability; series mostly up to 46.1 µM; note: % is set by controls: 0 for no effect and ±100 for the full control effect
In short: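 Human lymphoblastoid LYMP1-002 cells, 2500/well in complete medium, rested 5 hr at 37 C, then exposed to compounds for 16 hr at 37 C. Live-cell protease cleavage of GF-AFC read by fluorescence (Ex/Em 405/510) after 60 min at room temperature; AC50 from Hill fits.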

[7] = Cell Viability - LYMP1-003 - Assay at 24 hr (AID 963); conditions: LYMP1-003 lymphoblastoid cell viability; series mostly up to 92.2 µM;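 note: plate controls were DMSO only for no effect and tetraoctylammonium bromide positive control for full effect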
In short: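 Human lymphoblastoid LYMP1-003 cells (2500/well) were rested 5 hr at 37 C, then exposed to compounds in complete medium for 24 hr at 37 C. Cellular ATP was quantified by CellTiter-Glo luminescence, and AC50 values came from Hill fits of concentration-response data.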

[8] = Cell Viability - LYMP2-015 (AID 971); conditions: LYMP2-015 lymphoblastoid cell viability; series mostly up to 92.2 µM;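 note: 0% = DMSO only and full effect = 92 µM tetraoctylammonium bromide; nearly all actives have a fitted effect of over 55% in size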
In short: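 Human lymphoblastoid cells (2500/well) in complete medium were preincubated 5 hr at 37 C, then compound-treated 24 hr at 37 C. Intracellular ATP was read by CellTiter-Glo luminescence after 30 min at room temperature; AC50 came from Hill-equation concentration-response fits.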

[9] = Cell Viability - LYMP2-016 (AID 984); conditions: LYMP2-016 lymphoblastoid cell viability, qHTS; series mostly up to 92.2 µM; note: % is set by controls: 0 for no effect and ±100 for the full control effect; nearly all actives have a fitted effect of over 55% in size
In short: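 Cells were seeded at 2500 per well and rested 5 hr before a 24 hr compound exposure at 37 C. Viability was then gauged as cellular ATP by luciferase luminescence, with AC50 values fitted to the Hill equation.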

[10] = Cell Viability - LYMP2-024 (AID 988); conditions: LYMP2-024 lymphoblastoid cell viability; series mostly up to 92.2 µM;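 note: plate controls were DMSO only for no effect and 92 µM tetraoctylammonium bromide for full effect; nearly all actives have a fitted effect of over 60% in size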
In short: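 Human lymphoblastoid cells (2500/well) in complete medium were preincubated 5 hr at 37 C, then exposed to compounds for 24 hr at 37 C. Intracellular ATP was read by CellTiter-Glo luminescence; AC50 from Hill-equation fits of concentration-response data.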

[11] = Cell Viability - LYMP1-002 - Assay at 24 hr (AID 993); conditions: LYMP1-002 lymphoblastoid cells viability; series mostly up to 92.2 µM; note: % is set by controls: 0 for no effect and ±100 for the full control effect
In short: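 Human lymphoblastoid LYMP1-002 cells, 2500/well in complete medium, were treated with compounds for 24 h at 37 C; intracellular ATP was read by CellTiter-Glo luminescence. AC50 values came from Hill-equation fits of qHTS concentration-response data.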

[12] = biological target: Vitamin D3 receptor (Homo sapiens) (UniProt P11473); assay: qHTS assay for small molecule agonists of vitamin D receptor signaling (AID 588543; calls by dose curve;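 note: 0% = DMSO basal and 100% = reference agonist control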); conditions: HEK293T VDR-UAS-bla, beta-lactamase ratio, 16 h; series mostly up to 76.8 µM
Chain of Vitamin D3 receptor (Homo sapiens) (P11473 whole entry, looked up): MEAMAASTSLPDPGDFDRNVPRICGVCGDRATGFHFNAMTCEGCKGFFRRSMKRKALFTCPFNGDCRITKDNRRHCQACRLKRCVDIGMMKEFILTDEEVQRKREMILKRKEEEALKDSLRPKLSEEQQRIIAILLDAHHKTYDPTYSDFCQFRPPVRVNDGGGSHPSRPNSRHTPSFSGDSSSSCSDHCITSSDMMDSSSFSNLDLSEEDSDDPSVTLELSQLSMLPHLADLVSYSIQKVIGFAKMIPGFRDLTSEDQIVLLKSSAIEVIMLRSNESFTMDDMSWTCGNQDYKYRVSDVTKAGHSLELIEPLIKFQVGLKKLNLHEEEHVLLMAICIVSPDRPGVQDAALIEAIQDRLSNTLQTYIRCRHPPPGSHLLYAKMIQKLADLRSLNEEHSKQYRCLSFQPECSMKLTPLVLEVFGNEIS
In short: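 Reporter cells (HEK293T, VDR-UAS-bla) were seeded in medium with 2% charcoal-stripped serum and incubated 5 h, then compounds in concentration series were added for 16 h at 37 °C. Stimulation was scaled between DMSO basal and 50 nM 1α,25-dihydroxyvitamin D3.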

[13] = qHTS assay for small molecule disruptors of the mitochondrial membrane potential - 5 hr assay (AID 651755; calls by dose curve; note: nearly all actives have a fitted effect of over 40% in size; note: potency is the fitted concentration of half-maximal effect); conditions: JC-1-type ratio dye; series mostly up to 92.2 µM
In short: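 HepG2 cells, attached overnight at 37C, were exposed to compound or DMSO for 5 hr at 37C, 5% CO2. Mito-MPS dye was then added for 30 min, and fluorescence read at 490/535 nm (monomers) and 540/590 nm (aggregates).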

[14] = biological target: Peroxisome proliferator-activated receptor alpha (Homo sapiens) (UniProt Q07869); assay: qHTS assay for small molecule agonists of the peroxisome proliferator-activated receptor alpha (PPARalpha) signaling pathway (AID 651778); conditions: PathHunter PPARalpha complementation, chemiluminescence, 6 h; stronger effect = higher value; note: % of control where 0% means no effect
Chain of Peroxisome proliferator-activated receptor alpha (Homo sapiens) (Q07869 whole entry, looked up): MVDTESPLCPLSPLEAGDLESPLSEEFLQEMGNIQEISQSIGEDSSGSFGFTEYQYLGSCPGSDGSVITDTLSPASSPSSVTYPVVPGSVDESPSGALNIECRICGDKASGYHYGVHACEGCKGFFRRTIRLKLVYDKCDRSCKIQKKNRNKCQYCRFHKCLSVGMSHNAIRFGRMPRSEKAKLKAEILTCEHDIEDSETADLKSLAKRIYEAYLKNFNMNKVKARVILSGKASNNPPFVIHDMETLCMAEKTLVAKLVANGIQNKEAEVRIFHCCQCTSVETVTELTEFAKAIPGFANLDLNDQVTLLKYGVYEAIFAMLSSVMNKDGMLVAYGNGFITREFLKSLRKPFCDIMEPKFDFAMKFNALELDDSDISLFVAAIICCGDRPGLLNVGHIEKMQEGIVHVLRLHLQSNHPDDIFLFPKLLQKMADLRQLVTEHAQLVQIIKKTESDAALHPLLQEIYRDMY
In short: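 Cells plated at 2,000/well and held overnight at 37 C, 5% CO2, then compound added by pin tool for 6 hr; after PathHunter detection reagent and 60 min at room temperature, chemiluminescence from enzyme complementation was read.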

[15] = biological target: Nuclear receptor ROR-gamma (Homo sapiens) (UniProt P51449); assay: qHTS assay for small molecule antagonists of the retinoid-related orphan receptor gamma (ROR-gamma) signaling pathway (AID 651802); conditions: ROR-gamma antagonist cell reporter assay; series mostly up to 92.2 µM; note: nearly all actives have a fitted effect of over 60% in size; note: potency is the fitted concentration of half-maximal effect
Chain of Nuclear receptor ROR-gamma (Homo sapiens) (P51449 whole entry, looked up): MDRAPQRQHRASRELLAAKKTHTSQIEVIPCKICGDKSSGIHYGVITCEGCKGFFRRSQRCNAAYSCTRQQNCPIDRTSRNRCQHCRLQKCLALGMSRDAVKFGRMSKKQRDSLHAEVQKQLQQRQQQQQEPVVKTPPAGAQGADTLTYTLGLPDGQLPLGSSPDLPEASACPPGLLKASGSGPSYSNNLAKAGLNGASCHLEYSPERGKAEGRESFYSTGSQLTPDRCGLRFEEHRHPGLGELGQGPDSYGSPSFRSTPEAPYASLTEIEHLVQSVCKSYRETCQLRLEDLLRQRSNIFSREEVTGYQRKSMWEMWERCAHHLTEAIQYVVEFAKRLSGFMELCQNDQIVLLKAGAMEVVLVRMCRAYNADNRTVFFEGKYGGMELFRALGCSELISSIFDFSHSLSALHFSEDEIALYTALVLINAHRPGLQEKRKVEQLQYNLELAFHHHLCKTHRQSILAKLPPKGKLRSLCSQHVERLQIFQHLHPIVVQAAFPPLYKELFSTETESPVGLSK
In short: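 CHO cells carrying TET-inducible ROR-gamma and an ROR response element–luciferase reporter were exposed to compound, then induced with doxycycline. After 16hr at 37C, luminescence was read; lower signal indicates antagonism.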

[16] = qHTS assay for small molecule antagonists of the retinoid-related orphan receptor gamma (ROR-gamma) signaling pathway - cell viability counter screen (AID 720652; active = well fitted curve in the direction sought with a large enough effect in the repeat runs; an effect the other way counts as inactive or inconclusive;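 note: compound exposure lasted 16 hr before ATP read; % is set by controls: 0 for no effect and ±100 for the full control effect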); conditions: RORgamma reporter cell line viability counter screen; series mostly up to 92.2 µM
In short: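 Counter screen in CHO cells carrying TET-inducible ROR-gamma and an ROR response element-luciferase reporter; cells plated 5 hr, compound pinned, doxycycline added, then 16 hr at 37 C. Viability read as intracellular ATP by CellTiter-Glo luminescence.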

[17] = qHTS assay for small molecule agonists of the antioxidant response element (ARE) signaling pathway measured by Nrf2-dependant transcriptional activity - cell viability counter screen (AID 720653; active = well fitted curve in the direction sought with a large enough effect in the repeat runs; an effect the other way counts as inactive or inconclusive; note: % is set by controls: 0 for no effect and ±100 for the full control effect); conditions: ARE-bla HepG2 viability, CellTiter-Glo ATP luminescence, 16 h; stronger effect = lower value
In short: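 ARE-bla HepG2 cells (2,000/well) rested 5 hrs at 37C/5% CO2, then exposed to compounds in DMSO for 16 hrs. Viability was read in the same wells as intracellular ATP by luminescence, 30 min at room temperature after reagent addition.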

[18] = qHTS assay for cell viability of the p53RE-bla HCT-116 cell line (AID 743292); conditions: p53RE-bla HCT-116 viability, ATP luminescence, 16 h; series mostly up to 95 µM; note: % is set by controls: 0 for no effect and ±100 for the full control effect; nearly all actives have a fitted effect of over 55% in size
In short: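 Readout: CellTiter-Glo luminescence after 30 min RT. Treatment: compounds in DMSO, 16 h, 37 C. Cells: CellSensor p53RE-bla HCT-116, 4,000/well, preincubated 5 h.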

[19] = biological target: Nuclear receptor subfamily 1 group I member 2 (Rattus norvegicus) (UniProt Q9R1A7); assay: qHTS assay for small molecule activators of the rat pregnane X receptor (rPXR) signaling pathway (AID 651751; call rule not given here; note: 0% is about no effect); conditions: rPXR reporter cells, luciferase (One-Glo), 24 h
Chain of Nuclear receptor subfamily 1 group I member 2 (Rattus norvegicus) (Q9R1A7 whole entry, looked up): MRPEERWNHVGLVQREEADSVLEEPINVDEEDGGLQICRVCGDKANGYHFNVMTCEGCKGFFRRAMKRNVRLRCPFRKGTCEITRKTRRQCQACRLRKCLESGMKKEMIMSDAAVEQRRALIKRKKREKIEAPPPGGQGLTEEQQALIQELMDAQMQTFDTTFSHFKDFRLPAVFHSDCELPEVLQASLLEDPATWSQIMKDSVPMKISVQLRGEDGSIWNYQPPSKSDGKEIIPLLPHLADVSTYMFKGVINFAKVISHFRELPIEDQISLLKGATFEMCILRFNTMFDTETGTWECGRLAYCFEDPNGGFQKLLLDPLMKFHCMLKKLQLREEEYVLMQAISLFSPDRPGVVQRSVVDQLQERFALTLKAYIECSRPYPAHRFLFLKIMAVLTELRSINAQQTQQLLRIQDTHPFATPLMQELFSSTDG

[20] = Cellular Toxicity (caspase-3) NIH 3T3 (AID 666); conditions: NIH 3T3 caspase-3 activation, apoptosis/toxicity; series mostly up to 92.2 µM;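 note: caspase signal read after 16 h compound exposure; 0% = DMSO basal and 100% = 100 µM tamoxifen stimulation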
In short: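 Mouse NIH 3T3 fibroblasts (1000 cells/well) were treated with compound for 16 hr at 37°C in complete medium; caspase-3/7 activity was read by Caspase-Glo luminescence. Normalized to DMSO and 100 uM tamoxifen; AC50 from Hill fits.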

c1ccc(P(c2ccccc2)c2ccccc2)cc1
inactive: Potency [1] > 92 µM | Potency [3] | outcome [4] | outcome [5] | outcome [6] | outcome [7] | Potency [8] | Potency [9] | Potency [10] | Potency [11] | outcome [12] | Potency [13] | max response [14] -4.42% | Potency [15] | Potency [16] | max response [17] -10.4% | Potency [18] | max response [19] 2.64%
active: Potency [2] 25.1 µM

BrCCc1ccccc1
inactive: Potency [1] > 92 µM | Potency [2] | Potency [3] | outcome [4] | outcome [6] | outcome [7] | Potency [9] | Potency [10] | Potency [13] | max response [14] -3.08% | Potency [15] | Potency [16] | max response [17] -7.12% | max response [19] -6.29%

Nc1c(Cl)cc([N+](=O)[O-])cc1Cl
inactive: Potency [1] > 92 µM | Potency [2] | Potency [20] | outcome [5] | outcome [7] | Potency [8] | Potency [9] | Potency [10] | Potency [11] | outcome [12] | max response [14] -4.31% and -1.23% | Potency [16] | Potency [18]
active: Potency [13] 42.2 µM

Oc1c(Cl)c(Cl)cc(Cl)c1Cl
active: Potency [1] 49.1 µM | Potency [15] 21.1 µM
inactive: Potency [3] | outcome [4] | Potency [20] | outcome [5] | outcome [6] | outcome [7] | Potency [8] | Potency [9] | Potency [10] | Potency [11] | max response [17] -2.21% | Potency [18] | max response [19] -8.76%

Nc1ccc(Cc2ccc(N)c(Cl)c2)cc1Cl
inactive: Potency [2] | Potency [3] | outcome [4] | Potency [20] | outcome [5] | outcome [7] | Potency [8] | Potency [9] | Potency [10] | Potency [11] | outcome [12] | Potency [13] | max response [14] 2.66% | Potency [16] | max response [17] -8.13% | Potency [18]

N#CC(Br)Br
inactive: Potency [3] | outcome [4] | Potency [20] | outcome [5] | outcome [6] | outcome [7] | Potency [9] | Potency [11] | Potency [13] | max response [14] -1.13% | Potency [15] | max response [17] -8.42% | Potency [18] | max response [19] -7.42%

c1ccc(N=NNc2ccccc2)cc1
inactive: Potency [1] > 92 µM | Potency [2] | Potency [3] | outcome [4] | Potency [20] | outcome [5] | outcome [7] | Potency [8] | Potency [9] | Potency [10] | outcome [12] | Potency [15] | Potency [16] | max response [17] -24.2% and -20.9% | Potency [18]
